Data as given in PubChem BioAssay (EPA / NIEHS).
Results filed as inconclusive are left out. Activity calls are given as the source filed them. How the source made its calls: active means hit-call score of the fitted dose curve at least 0.9, where 1 is the maximum; inconclusive means response in the unintended direction; inactive means score below 0.9.

Experiment: ATG_M_19_TRANS: Attagene TRANS-FACTORIAL HepG2 Assay for M19 Transcription Factor (Internal Marker) (AID 2282974)
Settings: HepG2 Attagene TRANS-FACTORIAL M19 internal marker reporter
Method: ATG_TRANS is a cell-based, multiplexed-readout assay that uses HepG2, a human liver cell line, with measurements taken at 24 hours after chemical dosing in a 24-well plate.ATG_M_19_TRANS is one of 30 assay component(s) measured or calculated from the ATG_TRANS assay. It is designed to make measurements of mRNA induction, a form of inducible reporter, as detected with fluorescence intensity signals by Reverse transcription polymerase chain reaction (RT-PCR) and Capillary electrophoresis technology.Data from the assay component ATG_M_19_TRANS was analyzed into 1 assay endpoint. This assay endpoint, ATG_M_19_TRANS, was analyzed in the positive analysis fitting direction relative to DMSO as the negative control and baseline of activity. Using a type of inducible reporter, measures of mRNA for gain-of-signal activity can be used to understand the background control at the transcription factor-level as they relate to the gene . Furthermore, this assay endpoint can be referred to as a secondary readout, because this assay has produced multiple assay endpoints where this one serves a background control function. To generalize the intended target to other relatable targets, this assay endpoint is annotated to the background measurement intended target family, where the subfamily is internal marker.
Human liver HepG2 cells are transiently transfected with multiple reporter transcription units (MRTUs) in 6-well plates using FuGene 6 reagent (Roche; 3 ml FuGene/1 mg DNA). The MRTU constructs are regulated by a cis-regulating element (promoter). […] A major difference between the CIS and TRANS system is that in CIS activities of endogenous TFs are measured, whereas the TRANS assay evaluates changes in activities of exogenous, chimeric NR-Gal4 proteins. […] At the end of 24 hour incubation, total RNA was isolated using TriZol reagent (Invitrogen). The isolated RNA is then reverse-transcribed using oligo(dT) primer and Mo-MLV reverse transcriptase (Invitrogen) with DNAse I (Ambion) treatment for 30 min. The one-tenth of the produced cDNA was amplified by PCR using Taq DNA polymerase (Invitrogen) and two reporter sequence-specific primers. The PCR products were fluorescently labeled by primer extension with 6-arboxyfluorescein (6-FAM) 5'-labeled reporter sequence-specific primer (2 min at 95 C, 20 s at 68 C and 10 min at 72 C) and these products were digested with 5U of HpaI (New England Biolabs) for 2h at 37 C. The fragments were purified using Qiaquick PCR columns (Qiagen), analyzed on an ABI 3130xL genetic analyzer (Applied Biosystems) with peak positions identified by using a set of X-rhodamine (ROX)-labeled MapMarker1000 molecular weight standards (BioVentures). The raw capillary electrophoresis data was processed using Attagraph software (Attagene).

outcome, inactive:
Cc1occc(=O)c1OC(=O)C(C)C, CCOC(=O)COC(=O)c1cc(Oc2ccc(C(F)(F)F)cc2Cl)ccc1[N+](=O)[O-], COCCOC(=O)c1ccccc1C(=O)OCCOC, CCCOC(=O)c1c(Cl)c(Cl)c(Cl)c(Cl)c1C(=O)OCCC, COS(=O)(=O)O, CCOC(=O)CC(C)O (stereo not given), C[C@H](CCC(=O)NCC(=O)O)[C@H]1CC[C@H]2[C@@H]3[C@H](O)C[C@@H]4C[C@H](O)CC[C@]4(C)[C@H]3C[C@H](O)[C@]12C, NCc1ccco1, C=CC(=C)CCCC(C)(C)OC(C)=O, CC(C)NCC(O)COc1ccc(CC(N)=O)cc1 (stereo not given), COc1cc(CCC(C)=O)ccc1O, Clc1cc(Cl)c(-c2c(Cl)c(Cl)cc(Cl)c2Cl)cc1Cl, Cc1ccc2c(c1)C(=O)OC2=O, CC(=O)NCCO, O=P(O)(O)O, Cc1ccc(S(=O)(=O)Oc2ccc(N=Nc3ccc(-c4ccc(N=Nc5c(O)ccc6cc(S(=O)(=O)O)cc(S(=O)(=O)O)c56)c(C)c4)cc3C)cc2)cc1, CCC(C)S (stereo not given), CCCCCCCC(=O)OCCCCCC, C1CCCCC1, CC/C=C\CC/C=C/CO, CCCC(=O)c1ccccc1, CC=CC=CCOC(=O)C(C)C, O=C(O)CCCCCCCCCCCC(=O)O, COC(=O)c1ccc(C)cc1C1=NC(C)(C(C)C)C(=O)N1 (stereo not given) (tested in a mixture with another compound), CCCCCCC(=O)c1ccccc1, COc1ccccc1N=Nc1c(S(=O)(=O)O)cc2cc(S(=O)(=O)O)cc(NC(C)=O)c2c1O, CCCCCC(C=O)=Cc1ccccc1, CC(C)CC(C)CC(O)CC(C)C (stereo not given), CCOc1ccc(N=Nc2ccc(C=Cc3ccc(N=Nc4ccc(OCC)cc4)cc3S(=O)(=O)O)c(S(=O)(=O)O)c2)cc1, C=C(C)C(=O)OCC(CC)(COC(=O)C(=C)C)COC(=O)C(=C)C, CCCCCc1ccco1, O=C1c2ccccc2C(=O)c2c(O)ccc(O)c21, O=CN1CCOCC1, CCCCCCCCCC(=O)OC, CS(=O)(=O)c1ccc(C2=C(c3ccccc3)C(=O)OC2)cc1, COc1ccc(N)c([N+](=O)[O-])c1, COC(CC(C)CCCC(C)(C)O)OC (stereo not given), O=[N+]([O-])c1ccc(O)cc1C(F)(F)F, O=C(O)c1ccc(O)cc1, COc1ccc(N=Nc2cc(C)c(N=Nc3ccc(S(=O)(=O)O)cc3)cc2OC)cc1
